Assay results: the supplement of paper PMC7261846
Counter-ions that a name gives are not always drawn. ± gives the uncertainty stated by the source.

Test system: Candida albicans SNY425 biofilm
Assay: biofilm OD600 with compound plus antifungal (OD600 (absorbance)); higher = more biofilm remaining
Settings: assay detail: disruption of 24-h mature biofilm (compound + antifungal for a second 24 h)

Row | SMILES | biofilm OD600
1 | O=C(NCCCCN1CCOCC1)c1cc2ccccc2o1 + CC[C@H](C)C[C@H](C)CCCCCCCCC(=O)N[C@H]1C[C@@H](O)[C@@H](NCCN)NC(=O)[C@@H]2[C@@H](O)CCN2C(=O)[C@H]([C@H](O)CCN)NC(=O)[C@H]([C@H](O)[C@@H](O)c2ccc(O)cc2)NC(=O)[C@@H]2C[C@@H](O)CN2C(=O)[C@H]([C@@H](C)O)NC1=O [caspofungin] (first compound 12.5 µM) | 0.251 ± 0.014
2 | NC(N)=NCCC[C@H](NC(=O)[C@@H]1CCCN1C(=O)[C@H](N)Cc1ccccc1)C(=O)CCl + CC[C@H](C)C[C@H](C)CCCCCCCCC(=O)N[C@H]1C[C@@H](O)[C@@H](NCCN)NC(=O)[C@@H]2[C@@H](O)CCN2C(=O)[C@H]([C@H](O)CCN)NC(=O)[C@H]([C@H](O)[C@@H](O)c2ccc(O)cc2)NC(=O)[C@@H]2C[C@@H](O)CN2C(=O)[C@H]([C@@H](C)O)NC1=O [caspofungin] (first compound 12.5 µM) | 0.274 ± 0.0098
3 | CC1CNc2c(cccc2S(=O)(=O)N[C@@H](CCCNC(=N)N)C(=O)N2CC[C@@H](C)C[C@@H]2C(=O)O)C1 (stereo not given in full) [Argatroban] + OC(Cn1cncn1)(Cn1cncn1)c1ccc(F)cc1F [fluconazole] (first compound 12.5 µM) | 0.286 ± 0.011
4 | CCCCCCCCCC(=O)N[C@@H](CCCN=C(N)N)C(=O)N[C@H](C(=O)N[C@@H](CCCCN)C(=O)N[C@@H](CCCN=C(N)N)C(=O)CCl)C(C)C + C[C@@H]1[C@H](O)[C@@H](C)/C=C/C=C/C=C/C=C/C=C/C=C/C=C/[C@H](O[C@@H]2O[C@H](C)[C@@H](O)[C@H](N)[C@@H]2O)C[C@@H]2O[C@](O)(C[C@@H](O)C[C@@H](O)[C@H](O)CC[C@@H](O)C[C@@H](O)CC(=O)O[C@H]1C)C[C@H](O)[C@H]2C(=O)O [amphotericin B] (first compound 4 µM) | 0.261 ± 0.0041
5 | CCCC[C@@H](C=O)NC(=O)OC(C)(C)C + OC(Cn1cncn1)(Cn1cncn1)c1ccc(F)cc1F [fluconazole] (first compound 12.5 µM) | 0.243 ± 0.0054
6 | O=C(O)CNC(=O)C(CS)Cc1ccccc1 (racemic) [DL-Thiorphan] + OC(Cn1cncn1)(Cn1cncn1)c1ccc(F)cc1F [fluconazole] (first compound 12.5 µM) | 0.262 ± 0.0084
7 | CCCCC[C@H](CC(=O)NO)C(=O)N[C@H](C(=O)N1CCC[C@H]1CO)C(C)C [Actinonin] + C[C@@H]1[C@H](O)[C@@H](C)/C=C/C=C/C=C/C=C/C=C/C=C/C=C/[C@H](O[C@@H]2O[C@H](C)[C@@H](O)[C@H](N)[C@@H]2O)C[C@@H]2O[C@](O)(C[C@@H](O)C[C@@H](O)[C@H](O)CC[C@@H](O)C[C@@H](O)CC(=O)O[C@H]1C)C[C@H](O)[C@H]2C(=O)O [amphotericin B] (first compound 12.5 µM) | 0.255 ± 0.017
8 | NC(=O)c1cccc(-c2cccc(OC(=O)NC3CCCCC3)c2)c1 + OC(Cn1cncn1)(Cn1cncn1)c1ccc(F)cc1F [fluconazole] (first compound 12.5 µM) | 0.283 ± 0.0052
9 | CC(C)C[C@H](NC(=O)[C@@H](O)[C@H](N)Cc1ccccc1)C(=O)O [Bestatin·HCl] + C[C@@H]1[C@H](O)[C@@H](C)/C=C/C=C/C=C/C=C/C=C/C=C/C=C/[C@H](O[C@@H]2O[C@H](C)[C@@H](O)[C@H](N)[C@@H]2O)C[C@@H]2O[C@](O)(C[C@@H](O)C[C@@H](O)[C@H](O)CC[C@@H](O)C[C@@H](O)CC(=O)O[C@H]1C)C[C@H](O)[C@H]2C(=O)O [amphotericin B] (first compound 12.5 µM) | 0.288 ± 0.0087
10 | C[C@H](NC(=O)[C@@H]1CCCN1C(=O)[C@@H]1CCCN1C(=O)[C@@H](O)[C@H](N)Cc1ccccc1)C(N)=O [Apstatin] + CC[C@H](C)C[C@H](C)CCCCCCCCC(=O)N[C@H]1C[C@@H](O)[C@@H](NCCN)NC(=O)[C@@H]2[C@@H](O)CCN2C(=O)[C@H]([C@H](O)CCN)NC(=O)[C@H]([C@H](O)[C@@H](O)c2ccc(O)cc2)NC(=O)[C@@H]2C[C@@H](O)CN2C(=O)[C@H]([C@@H](C)O)NC1=O [caspofungin] (first compound 12.5 µM) | 0.292 ± 0.0095
